# Assay results reported in the supplement of paper PMC12282887.
# ± gives the standard deviation of the averaged measurements.
# Tests used:
# Assay in all cases: promoter activity interaction Z-score (Lux/OD deviation from empty-vector control); higher = stronger promoter induction by the compound
# [1] = system: E. coli BW25113 acrABp lux reporter
# How it was run: (§1)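 Every compound was given at four 1:2 dilutions, in biological duplicates, to E. coli BW25113 carrying low-copy luxCDABE promoter reporters in wild-type or single-gene deletion backgrounds. Growth in 40 µl LB Lennox in 384-well plates at 37°C was followed by OD600 and luminescence readings every 30 min for 12 h, integrated over 0–8 h for wild type and 1–9 h for deletion strains, with wells below 10% of the median growth value excluded. Scores are Z-transformed residuals of growth-normalised luminescence fitted against a control.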
# [2] = system: E. coli BW25113 marRABp lux reporter
# How it was run: as §1
# [3] = system: E. coli BW25113 micFp lux reporter
# How it was run: as §1
# [4] = system: E. coli BW25113 ompFp lux reporter
# How it was run: as §1
# [5] = system: E. coli BW25113 robp lux reporter
# How it was run: as §1
# [6] = system: E. coli BW25113 soxSp lux reporter
# How it was run: as §1
# [7] = system: E. coli BW25113 tolCp lux reporter
# How it was run: as §1
# [8] = 0.0081 µg/ml, genetic background: wild type
# [9] = 0.0081 µg/ml, genetic background: ΔmarA
# [10] = 0.0081 µg/ml, genetic background: Δrob
# [11] = 0.0081 µg/ml, genetic background: ΔsoxS
# [12] = 0.016 µg/ml, genetic background: wild type
# [13] = 0.016 µg/ml, genetic background: ΔmarA
# [14] = 0.016 µg/ml, genetic background: Δrob
# [15] = 0.016 µg/ml, genetic background: ΔsoxS
# [16] = 0.033 µg/ml, genetic background: wild type
# [17] = 0.033 µg/ml, genetic background: ΔmarA
# [18] = 0.033 µg/ml, genetic background: Δrob
# [19] = 0.033 µg/ml, genetic background: ΔsoxS
smiles,measurement,setting,value
CC1(C)S[C@@H]2[C@H](/N=C/N3CCCCCC3)C(=O)N2[C@H]1C(=O)O [Mecillinam],promoter activity interaction Z-score,[1]; [8],0.0459 ± 0.4
same,promoter activity interaction Z-score,[1]; [9],1.25 ± 1.5
same,promoter activity interaction Z-score,[1]; [10],-0.273 ± 0.055
same,promoter activity interaction Z-score,[1]; [11],-0.522 ± 0.019
same,promoter activity interaction Z-score,[1]; [12],-0.377 ± 0.16
same,promoter activity interaction Z-score,[1]; [13],0.612 ± 0.15
same,promoter activity interaction Z-score,[1]; [14],-0.267 ± 0.022
same,promoter activity interaction Z-score,[1]; [15],-0.431 ± 0.57
same,promoter activity interaction Z-score,[1]; [16],0.0507 ± 0.0088
same,promoter activity interaction Z-score,[1]; [17],-0.755
same,promoter activity interaction Z-score,[1]; [18],0.113 ± 0.12
same,promoter activity interaction Z-score,[1]; [19],-0.499 ± 0.14
same,promoter activity interaction Z-score,[2]; [8],0.0167 ± 0.096
same,promoter activity interaction Z-score,[2]; [9],-0.0228 ± 0.035
same,promoter activity interaction Z-score,[2]; [10],0.0796 ± 0.13
same,promoter activity interaction Z-score,[2]; [11],-0.119 ± 0.16
same,promoter activity interaction Z-score,[2]; [12],-0.158 ± 0.16
same,promoter activity interaction Z-score,[2]; [13],-0.0902 ± 0.12
same,promoter activity interaction Z-score,[2]; [14],0.334 ± 0.2
same,promoter activity interaction Z-score,[2]; [15],-0.0159 ± 0.17
same,promoter activity interaction Z-score,[2]; [16],0.203 ± 0.034
same,promoter activity interaction Z-score,[2]; [17],0.119
same,promoter activity interaction Z-score,[2]; [18],1.33
same,promoter activity interaction Z-score,[2]; [19],0.151 ± 0.51
same,promoter activity interaction Z-score,[3]; [8],0.276 ± 0.25
same,promoter activity interaction Z-score,[3]; [9],0.207 ± 0.062
same,promoter activity interaction Z-score,[3]; [10],0.351 ± 0.025
same,promoter activity interaction Z-score,[3]; [11],-0.288 ± 0.15
same,promoter activity interaction Z-score,[3]; [12],0.194 ± 0.12
same,promoter activity interaction Z-score,[3]; [13],0.155 ± 0.054
same,promoter activity interaction Z-score,[3]; [14],0.474 ± 0.16
same,promoter activity interaction Z-score,[3]; [15],0.251 ± 0.044
same,promoter activity interaction Z-score,[3]; [16],0.824 ± 0.39
same,promoter activity interaction Z-score,[3]; [17],-0.211 ± 0.025
same,promoter activity interaction Z-score,[3]; [18],-0.0142 ± 0.33
same,promoter activity interaction Z-score,[3]; [19],0.562 ± 0.17
same,promoter activity interaction Z-score,[4]; [8],0.00268 ± 0.17
same,promoter activity interaction Z-score,[4]; [9],-0.0176 ± 0.4
same,promoter activity interaction Z-score,[4]; [10],-0.211 ± 0.62
same,promoter activity interaction Z-score,[4]; [11],-0.38 ± 0.044
same,promoter activity interaction Z-score,[4]; [12],-1.12 ± 0.37
same,promoter activity interaction Z-score,[4]; [13],-0.241 ± 0.0076
same,promoter activity interaction Z-score,[4]; [14],-0.807 ± 1.2
same,promoter activity interaction Z-score,[4]; [15],-0.124 ± 0.41
same,promoter activity interaction Z-score,[4]; [16],-1.28 ± 0.79
same,promoter activity interaction Z-score,[4]; [17],-0.894 ± 1.1
same,promoter activity interaction Z-score,[4]; [18],-1.44
same,promoter activity interaction Z-score,[4]; [19],0.0879 ± 0.27
same,promoter activity interaction Z-score,[5]; [8],0.327 ± 0.16
same,promoter activity interaction Z-score,[5]; [9],1.43 ± 0.17
same,promoter activity interaction Z-score,[5]; [10],-0.0357 ± 0.087
same,promoter activity interaction Z-score,[5]; [11],0.198 ± 0.16
same,promoter activity interaction Z-score,[5]; [12],-0.956 ± 0.2
same,promoter activity interaction Z-score,[5]; [13],0.379 ± 0.24
same,promoter activity interaction Z-score,[5]; [14],-1.19 ± 0.41
same,promoter activity interaction Z-score,[5]; [15],0.457 ± 1.5
same,promoter activity interaction Z-score,[5]; [16],-1.37 ± 0.12
same,promoter activity interaction Z-score,[5]; [17],-0.827 ± 0.15
same,promoter activity interaction Z-score,[5]; [18],-1.65
same,promoter activity interaction Z-score,[5]; [19],-1.03 ± 0.28
same,promoter activity interaction Z-score,[6]; [8],0.14 ± 0.081
same,promoter activity interaction Z-score,[6]; [9],0.149 ± 0.16
same,promoter activity interaction Z-score,[6]; [10],0.13 ± 0.12
same,promoter activity interaction Z-score,[6]; [11],0.171 ± 0.015
same,promoter activity interaction Z-score,[6]; [12],0.0658 ± 0.21
same,promoter activity interaction Z-score,[6]; [13],0.371 ± 0.073
same,promoter activity interaction Z-score,[6]; [14],0.0922 ± 0.097
same,promoter activity interaction Z-score,[6]; [15],0.495 ± 0.048
same,promoter activity interaction Z-score,[6]; [16],0.18 ± 0.061
same,promoter activity interaction Z-score,[6]; [17],0.154 ± 0.13
same,promoter activity interaction Z-score,[6]; [18],-0.163 ± 0.38
same,promoter activity interaction Z-score,[6]; [19],0.865 ± 0.22
same,promoter activity interaction Z-score,[7]; [8],0.00505 ± 0.64
same,promoter activity interaction Z-score,[7]; [9],-0.0513 ± 0.34
same,promoter activity interaction Z-score,[7]; [10],-0.155 ± 0.23
same,promoter activity interaction Z-score,[7]; [11],-0.674 ± 0.22
same,promoter activity interaction Z-score,[7]; [12],-0.967 ± 0.5
same,promoter activity interaction Z-score,[7]; [13],-0.771 ± 0.8
same,promoter activity interaction Z-score,[7]; [14],-1 ± 0.24
same,promoter activity interaction Z-score,[7]; [15],-0.0514 ± 0.98
same,promoter activity interaction Z-score,[7]; [16],-0.779 ± 2.4
same,promoter activity interaction Z-score,[7]; [17],-0.938
same,promoter activity interaction Z-score,[7]; [18],0.0896 ± 2.1
same,promoter activity interaction Z-score,[7]; [19],1.16 ± 0.64
